Structures are written as SMILES. Results filed as inconclusive are left out. Unmarked numbers belong to inactive results. Calls come from the whole dose curve.
% is set by controls: 0 for no effect and ±100 for the full control effect.

A short description of this test: qHTS assay for small molecule agonists of the antioxidant response element (ARE) signaling pathway - cell viability counter screen (AID 743203). Note: nearly all actives have a fitted effect of over 55% in size. Particulars: ARE-bla HepG2 viability, CellTiter-Glo luminescence, 16 h; series mostly up to 73.3 µM; viability change, negative = cytotoxic: at the top concentration. An excerpt:
National Center for Advancing Translational Sciences [NCATS]
NIH Chemical Genomics Center [NCGC]
U.S. Environmental Protection Agency [EPA]
National Institutes of Environmental Health Sciences [NIEHS]
National Toxicology Program [NTP]
U.S. Food and Drug Administration [FDA]
Oxidative stress has been implicated in the pathogenesis of a variety of diseases ranging from cancer to neurodegeneration. The antioxidant response element (ARE) signaling pathway plays an important role in the amelioration of oxidative stress. The CellSensor ARE-bla HepG2 cell line (Invitrogen) can be used for analyzing the Nrf2/antioxidant response signaling pathway. Nrf2 (NF-E2-related factor 2) and Nrf1 are transcription factors that bind to AREs and activate these genes. The CellSensor ARE-bla Hep G2 cell line contains a beta-lactamase reporter gene under control of the Antioxidant Response Element (ARE) stably integrated into HepG2 cells. The activation of the report gene under culture conditions can be detected by fluorescence intensity. This cell line has been used to screen the Tox21 10K compound library to identify agonists that induce oxidative stress. The cytotoxicity of the Tox21 compound library against the ARE-bla cell line was tested in parallel by measuring the cell viability using CellTiter-Glo assay (Promega, Madison, WI) in the same wells.
Tox21 Assay Protocol Summary:
ARE-bla HepG2 cells were dispensed at 2,000 cells/5 ul/well in 1536-well white wall/solid bottom plates using a Multidrop Combi (ThermoFisher Scientific, Waltham, MA) dispenser. After the assay plates were incubated at 37C/5% CO2 for 5 hrs, 23 nL of compounds dissolved in DMSO, positive controls or DMSO only was transferred to the assay plate by a pintool work station (Kalypsys, San Diego, CA). The plates were incubated at 37C/5% CO2 for 16 hrs, followed by addition of 4 ul/well of CellTiter-Glo reagent into the assay plates using a Flying Reagent Dispenser (Aurora Discovery, San Diego, CA). After 30 min incubation at room temperature, the luminescence intensity in the assay plates was measured using a ViewLux (PerkinElmer, Shelton, CT) plate reader.
Regarding `C[Si](C)(C)O[Si](O)(O)O`, the “viability change, negative = cytotoxic” value is -6.73%.

Turning to `CC(C)(C)C(=O)CC(=O)C(C)(C)C`, the “viability change, negative = cytotoxic” value is 0.625% [at 94.8 µM].

Regarding `CCN1CCN(C(=O)N[C@@H](C(=O)N[C@@H]2C(=O)N3[C@@H]2SC(C)(C)[C@H]3C(=O)O)c2ccccc2)C(=O)C1=O`, the “viability change, negative = cytotoxic” value was 7.47%.

Turning to `COc1cc(OC)cc(OC)c1`, the “viability change, negative = cytotoxic” value is 3.18%.

Consider `Nc1cc(S(=O)(=O)O)ccc1O`, for which the “viability change, negative = cytotoxic” value was 0.608%.

For the compound `CCCCCCC(O)CO` (stereo not given), the “viability change, negative = cytotoxic” value was 8.55%.

Turning to `CN1CCN(C(=O)C2CCCCC2)CC1`, the “viability change, negative = cytotoxic” value is -0.0531%.

In the case of `CC(C)(C)C(=O)NCCCC(=O)O`, the “viability change, negative = cytotoxic” value was 4.96%.

As to `NC[C@H]1O[C@H](O[C@H]2[C@H](O)[C@@H](O[C@H]3O[C@H](CO)[C@@H](O)[C@H](N)[C@H]3O)[C@H](N)C[C@@H]2N)[C@H](N)[C@@H](O)[C@@H]1O`, the “viability change, negative = cytotoxic” value is 2.54% [at 34.3 µM].

Turning to `N[C@H]1C(O)O[C@H](CO)[C@@H](O)[C@@H]1O` (stereo not given in full), the “viability change, negative = cytotoxic” value was -5.65%.

Take `N=C(N)N1CCc2ccccc2C1`: the viability change, negative = cytotoxic is -8.38% [at 8.36 µM].

For the compound `CC(=O)/C=C/C=C1/C2CCC(C2)C1(C)C` (stereo not given), the “viability change, negative = cytotoxic” value is -4.21%.

As to `c1coc(Cn2cccc2)c1`, the “viability change, negative = cytotoxic” value is 11.9%.

Take `CC1(C)S[C@@H]2[C@H](NC(=O)Cc3ccccc3)C(=O)N2[C@H]1C(=O)O` (tested in a mixture with another compound): the “viability change, negative = cytotoxic” value was 14.8%.

With `COC(=O)N/N=C/c1c[n+]([O-])c2ccccc2[n+]1[O-]`, the “viability change, negative = cytotoxic” value was 11.2%.

For the compound `CCCCNCC`, the “viability change, negative = cytotoxic” value was 4.12%.

Take `Clc1ccc2c(c1)Nc1ccccc1S2`: the “viability change, negative = cytotoxic” value is -4.96%.

On to `COc1cc2nc(N3CCN(C(=O)C4CCCO4)CC3)nc(N)c2cc1OC` (stereo not given), for which the “viability change, negative = cytotoxic” value was -0.904%.

For `C=COCCCCO`, the “viability change, negative = cytotoxic” value was 4.66%.

For `C/C(Cl)=C/CCl`, the “viability change, negative = cytotoxic” value was -1.14% [at 94.8 µM].

As for `C=CCON/C(CCC)=C1\C(=O)CC(C)(C)C(C(=O)OC)=C1O`, the “viability change, negative = cytotoxic” value was -1.75%.

For `O=CN1CCCCC1`, the “viability change, negative = cytotoxic” value was -0.965%.

On to `CCCCOCCCC`, for which the “viability change, negative = cytotoxic” value was 0.95%.

For `Cc1ccc(O)c([N+](=O)[O-])c1`, the “viability change, negative = cytotoxic” value is -2.05% [at 94.8 µM].

Consider `CC(C)OCCO`, for which the “viability change, negative = cytotoxic” value is 2.81%.

As for `CC(=O)OCC(=O)[C@@]1(O)CC[C@H]2[C@@H]3CCC4=CC(=O)C=C[C@]4(C)[C@H]3[C@@H](O)C[C@@]21C`, the “viability change, negative = cytotoxic” value was 6.55%.

As to `CCCCCCCCCCCCCCCC/C=C/C1CC(=O)OC1=O` (stereo not given), the “viability change, negative = cytotoxic” value is -0.803%.

`CN(C)CCC[C@@]1(c2ccc(F)cc2)OCc2cc(C#N)ccc21`: the “viability change, negative = cytotoxic” value was -1.27%.

Regarding `CCCCCCCCOCCC#N`, the “viability change, negative = cytotoxic” value is 6.2%.

On to `Clc1cc(Cl)c(Cl)c(Cl)c1Cl`, for which the “viability change, negative = cytotoxic” value is 5.75%.

On to `CCC(=O)OCCOc1ccccc1`, for which the “viability change, negative = cytotoxic” value is -18%.

As to `CC/C=C\CCCCCCCCCCOC(C)=O`, the “viability change, negative = cytotoxic” value is -2.6%.

On to `C[C@@H](CN1CC(=O)NC(=O)C1)N1CC(=O)NC(=O)C1`, for which the “viability change, negative = cytotoxic” value is -10.2%.

On to `CC[C@@]1(c2ccccc2)NC(=O)N(C)C1=O`, for which the “viability change, negative = cytotoxic” value is -0.653%.

As for `CC(C)C(=O)Nc1cccc(C2CN3CCSC3=N2)c1` (stereo not given), the “viability change, negative = cytotoxic” value was 0.263%.

Consider `C=C(C)C(=O)OCCCC`, for which the “viability change, negative = cytotoxic” value is 1.88% [at 94.8 µM].

On to `Cc1ccc2cccnc2c1`, for which the “viability change, negative = cytotoxic” value is 0.0633%.

`CN(C)c1cc(NC(=O)CNC(C)(C)C)c(O)c2c1C[C@H]1C[C@H]3[C@H](N(C)C)C(=O)C(C(N)=O)=C(O)[C@@]3(O)C(=O)C1=C2O`: the “viability change, negative = cytotoxic” value is -17.1%.

As for `CC(=O)OC1CCC(C(C)(C)C)CC1` (stereo not given), the “viability change, negative = cytotoxic” value is 7.97%.

Consider `NNC(=O)OCc1ccccc1`, for which the “viability change, negative = cytotoxic” value was 8.32%.

For the origin of these results see PubChem BioAssay (Tox21).
